In PubChem BioAssay AID1159580 (chemical genetic matrix, 2015):
Screen size: about 5,500 compounds; about 2,000 (36%) were called active. Inconclusive results (about 18%) are left out. No stated cut-off is given here; in the data, active means normalized growth mostly below about 0.91 (no sharp cut-off); inconclusive means no clear call, values can overlap the other calls; inactive means mostly above about 0.92. Some of the results follow.

Assay: chemical genetic growth profiling, strain panel (AID 1159580);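 further: tested at 20 µM; growth read once vehicle control cultures reached saturation at 30 °C; 1 = growth at the plate median or of vehicle wells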
Details: S. cerevisiae deletion strains, growth OD

Measured: normalized growth

OC[C@H]1O[C@@H](n2cnc3c(NC4CCCCC4)ncnc32)[C@H](O)[C@@H]1O
inactive: locus YAL040C, strain CLN3, stronger effect = lower value 1.04 | locus YCL061C, strain MRC1 (second series), stronger effect = lower value 1.01 | locus YDR363W, strain ESC2, stronger effect = lower value 0.994 | locus YER002W, strain NOP16, stronger effect = lower value 1.01 | locus YGR078C, strain PAC10, stronger effect = lower value 1.05 | locus YMR263W, strain SAP30, stronger effect = lower value 1.01 | locus YMR307W, strain GAS1, stronger effect = lower value 1.01 | locus YNL175C, strain NOP13, stronger effect = lower value 1.01 | locus YNL197C, strain WHI3, stronger effect = lower value 1.01 | locus YNL224C, strain SQS1, stronger effect = lower value 1 | locus YNL322C, strain KRE1, stronger effect = lower value 1.02 | locus YOR083W, strain WHI5 (second series), stronger effect = lower value 0.984 | locus YPL055C, strain LGE1, stronger effect = lower value 0.995
